Hit rate of the full screen: of about 65,000 compounds, about 2,100 (3.2%) showed an effect of 50% or more. The median lay at about -52%. Many of the other results were omitted from the sample, so strong results are more common in it than they were.
Tested on: Plasmodium falciparum
Assay: Screen against P. falciparum Asexual Blood Stage (ABS), at 5uM
Type: functional, Dd2
Details: tested at 5 uM

Question: With Cc1ccc(S(=O)(=O)N2Cc3c(CN(C)C)nn(C)c3C2)cc1 as the compound, how does the INHIBITION read?
Answer: 42.8%

Question: How did the INHIBITION turn out when CN(C)Cc1noc2c1CN(Cc1ccc[nH]1)CC2 was run?
Answer: -77.5%

Question: With c1cnnc(N2CCCC2CNCc2nc(-c3ccco3)no2)c1 (stereo not given) as the compound, how does the INHIBITION read?
Answer: 50.5%

Question: Which INHIBITION does the source give for CCn1c(CN(C)Cc2cnc(C)s2)nc2c(F)cccc21 here?
Answer: -30.4%

Question: For Cc1ccc(S(=O)(=O)N2C[C@H]3C[C@H](NC(=O)c4cc[nH]n4)[C@H]3C2)cc1, which INHIBITION is on record?
Answer: -17.3%

Question: With COc1cccc(C2(C(=O)NC3CCc4nccn4C3)CCCC2)c1 (stereo not given) as the compound, how does the INHIBITION read?
Answer: 53.3%

Question: With O=C(NCCN1CCCC1)c1cc2c(s1)CCN2C(=O)c1ccccc1 as the compound, how does the INHIBITION read?
Answer: -40.6%

Question: With COc1ccc(CCN2CCCC(CN(C)Cc3[nH]cnc3C)C2)cc1 (stereo not given) as the compound, how does the INHIBITION read?
Answer: -4.52%

Question: With Cc1csc(N2CCN(C(=O)NCCNc3ncccn3)CC2)n1 as the compound, how does the INHIBITION read?
Answer: -162%

Question: For Cc1ccc(CCNC(=O)CC2COCCN2S(=O)(=O)N(C)C)s1 (stereo not given), which INHIBITION is on record?
Answer: -49%

Question: For O=S(=O)(Cc1ccccc1F)NCCCN1CCCCC1, which INHIBITION is on record?
Answer: 19.9%

Question: How did the INHIBITION turn out when N#CCCCOc1cccnc1NC(=O)Cc1ccccc1F was run?
Answer: -150%

Question: For Cc1c(C)n(CC(O)CN2CCOCC2)c2c(Cl)cccc12 (stereo not given), which INHIBITION is on record?
Answer: -15.7%

Question: How did the INHIBITION turn out when Cc1csc(N2CCN(C3CCc4ccccc4C3)CC2)n1 (stereo not given) was run?
Answer: -22.1%

Question: For CCSCCC(=O)NC1CCN(C(C)c2ccccc2)CC1 (stereo not given), which INHIBITION is on record?
Answer: -58.8%

Question: For Cc1cc(C)c(C(=O)NC(CN2CCCC2)c2ccccc2)c(=O)[nH]1 (stereo not given), which INHIBITION is on record?
Answer: -88.9%

Question: Which INHIBITION does the source give for CCC1=NN2C(=N)C(=Cc3cccn3-c3ccc(Br)cc3)C(=O)N=C2S1 here?
Answer: -87.5%

Question: How did the INHIBITION turn out when Cc1noc(C)c1CN1CCC2(CC1)CN(c1ccccn1)CCO2 was run?
Answer: 30%

Question: How did the INHIBITION turn out when Cc1cc(N2CCC(N(C)C(=O)c3ccc(C#N)cc3)CC2)nc(C)n1 was run?
Answer: -6.47%

Question: How did the INHIBITION turn out when Cc1csc(CNCC(C)c2nc3ccccc3o2)n1 (stereo not given) was run?
Answer: -27.8%

Question: With Cn1cccc1-c1cc(C(=O)NCCCc2csc(N)n2)[nH]n1 as the compound, how does the INHIBITION read?
Answer: -75.5%

Question: For NCc1ccnc(Oc2ccc(F)cc2)c1, which INHIBITION is on record?
Answer: -151%

Question: For CN(Cc1nc2ccccc2o1)CC1CCCN1c1cccnn1 (stereo not given), which INHIBITION is on record?
Answer: 69.3%

Question: Which INHIBITION does the source give for CC(CNC1CCN(c2ccccn2)CC1)Oc1ccc(F)cc1 (stereo not given) here?
Answer: 49.1%

Question: O=C(O)CCCC(=O)Nc1cnn(COc2ccc(F)cc2Cl)c1 was tested. Which INHIBITION did it give?
Answer: -39.2%

Question: Cc1cc(CN2C[C@@H](C)[C@@]3(CCN(C)C3=O)C2)oc1C was tested. Which INHIBITION did it give?
Answer: -1.06%

Question: Cn1ccnc1CN1CCN(CCOc2cccc(C#N)c2)CC1 was tested. Which INHIBITION did it give?
Answer: -53.6%

Question: With OC1(CNCCN2CCc3ccccc32)CNCCOC1 (stereo not given) as the compound, how does the INHIBITION read?
Answer: -0.439%

Question: How did the INHIBITION turn out when O=C(CN1C[C@@H]2CC[C@H]1CN(Cc1ccccn1)C2)NCc1cccs1 was run?
Answer: 68.4%

Question: For COCCN1CCC2(CC1)CCN(Cc1ccccn1)CC2, which INHIBITION is on record?
Answer: 52.2%

Question: CC(NC(=O)Nc1ccc(-c2csnn2)cc1)C(=O)NC(C)(C)C (stereo not given) was tested. Which INHIBITION did it give?
Answer: -94.8%

Question: How did the INHIBITION turn out when O=C(c1ccc(S(=O)(=O)NCCc2ccncc2)cc1)N1CCCC1 was run?
Answer: -36.5%

Question: With Cc1cnc(NC(C)Cc2cccnc2)nc1N(C)C (stereo not given) as the compound, how does the INHIBITION read?
Answer: 5.71%

Question: For CN(CCc1ccccc1)C1CCCN(Cc2nccn2C)C1 (stereo not given), which INHIBITION is on record?
Answer: 22.1%

Question: For CN1CCN(C2COC3(CCN(Cc4ccsc4)CC3)C2)CC1 (stereo not given), which INHIBITION is on record?
Answer: -10.7%

Question: Which INHIBITION does the source give for CN(C)C(=O)CCNC(=O)Nc1sc2ccccc2c1Cl here?
Answer: -22.3%

Question: With CCOC(=O)CNC(=O)NCc1cc(C)n(-c2ccccc2OC)c1C as the compound, how does the INHIBITION read?
Answer: -24.9%

Question: With CC(O)CN1CCN(C(=O)c2cc3ccccc3n2C)CC1 (stereo not given) as the compound, how does the INHIBITION read?
Answer: -75.1%

Question: For Cc1ccc2cccc(S(=O)(=O)N(C)C3CCCN(C)C3)c2n1 (stereo not given), which INHIBITION is on record?
Answer: 33.8%

Question: Which INHIBITION does the source give for O=C1N(Cc2cccnc2)CCC12CCCN(c1ncccn1)C2 (stereo not given) here?
Answer: -123%

Question: With COc1ccc(Oc2nccc3occc23)cc1CN1CCCC1 as the compound, how does the INHIBITION read?
Answer: 61.8%

Question: For O=C1N[C@@H]2CCN(C(=O)C3CC3)[C@@H]2C(=O)N1c1ccc(F)cc1, which INHIBITION is on record?
Answer: -99.9%

Question: CN1CCCN(c2nccc(-c3c[nH]nc3-c3ccncc3)n2)CC1 was tested. Which INHIBITION did it give?
Answer: 66.9%

Question: Which INHIBITION does the source give for CCS(=O)(=O)N1Cc2ncn(C)c2C(COCC2CCOCC2)C1 (stereo not given) here?
Answer: -46.6%

Question: Which INHIBITION does the source give for CC(C)N(CC1CCCN(Cc2ccon2)C1)C(=O)OC(C)(C)C (stereo not given) here?
Answer: -5.65%

Question: For COc1ccc(N2CCN(CC(O)c3cc(C)ccc3C)CC2)cc1 (stereo not given), which INHIBITION is on record?
Answer: 31.4%

Question: For CCN(Cc1ccccc1)C(=O)CCN1CC(O)C1, which INHIBITION is on record?
Answer: -76.9%

Question: With Cc1ccc(-c2cn[nH]c2C2CCCN(c3cnccn3)C2)cc1 (stereo not given) as the compound, how does the INHIBITION read?
Answer: -28%

Question: Which INHIBITION does the source give for Cn1ccnc1C(NCc1csc(Br)c1)c1ccccc1 (stereo not given) here?
Answer: 28.4%

Question: With COc1ccc(CN(C)CC(O)COCc2ccccc2Cl)c(OC)c1 (stereo not given) as the compound, how does the INHIBITION read?
Answer: -5.65%

Question: How did the INHIBITION turn out when Cc1nc(CN2CCCC(CCc3ccccc3C)C2)c[nH]1 (stereo not given) was run?
Answer: 14.6%

Question: With CCc1nc(C)c(C(=O)NCCNC(=O)c2cccs2)s1 as the compound, how does the INHIBITION read?
Answer: -96.9%

Question: For CN(C)c1nc(N)nc(CN2CCCC(c3ccccc3)CC2)n1 (stereo not given), which INHIBITION is on record?
Answer: 54%

Question: CN(C)C(=O)CN1C[C@H]2CC[C@@H](C1)N(Cc1cccc(Cl)c1Cl)C2 was tested. Which INHIBITION did it give?
Answer: 30.9%

Question: O=C1N(Cc2ccc(F)c(F)c2)CCCC12CCN(C1CCCCC1)C2 (stereo not given) was tested. Which INHIBITION did it give?
Answer: 60.9%

Question: With c1ccc(CN2CCCC2)c(CNc2cncc3nnnn23)c1 as the compound, how does the INHIBITION read?
Answer: 61.4%

Question: With COCCNc1nc(C2CCCC2)nc2c1CCNCC2 as the compound, how does the INHIBITION read?
Answer: 54.1%

Question: CSc1nccc(N2CCC(NCc3ccc4c(c3)OCO4)CC2)n1 was tested. Which INHIBITION did it give?
Answer: 51.4%

Question: Which INHIBITION does the source give for CCc1cc(=O)[nH]c(-n2nc(C3CC3)cc2NC(=O)C2CC2)n1 here?
Answer: -66.5%

Question: How did the INHIBITION turn out when Cc1ccc(C(=O)Nc2ccc(S(=O)(=O)/N=C3\CCCN3C)cc2)s1 was run?
Answer: -13.1%

Question: Cn1ccnc1C(=O)N1CCC2(CCN2c2ncccn2)C1 (stereo not given) was tested. Which INHIBITION did it give?
Answer: -49.3%

Question: CC(C)(CN1CCC(Cc2ccc(C(=O)O)cc2)C1)N1CCOCC1 (stereo not given) was tested. Which INHIBITION did it give?
Answer: -29.2%

Question: How did the INHIBITION turn out when CC(C)(C)NC(=O)Cn1c(=O)n(Cc2ccco2)c2ncccc21 was run?
Answer: -56.2%

Question: For COc1cccc(CN2CCCCCC2c2sccc2C)c1O (stereo not given), which INHIBITION is on record?
Answer: -7.83%

Question: With O=S(=O)(c1cccs1)N1Cc2nc(CN3CCCC3)oc2C1 as the compound, how does the INHIBITION read?
Answer: -84.5%

From ChEMBL document CHEMBL4513216, “Probing the Open Global Health Chemical Diversity Library for Multistage-Active Starting Points for Next-Generation Antimalarials” (ACS Infect Dis, 2020)
